Test results: PubChem BioAssay (NCATS)
Where “and” joins values, the source holds several entries; their conditions need not be identical. Identical values can stand only once. A number with no mark means an inactive call. Inconclusive results are not listed. Calls of active or inactive are those of the source. Unless noted, calls follow the shape of the dose curve; as a rule, active = well fitted curve in the direction sought with a large enough effect; inconclusive = small, poorly fitted or top-dose-only effect, or another doubt; inactive = no such curve, though single readings can be large; an effect the other way counts as inactive or inconclusive.

System: not listed separately
Assay: qHTS Assay for Identification of Small Molecule Agonists for Hypoxia Response Element Signaling Pathway (AID 914; active = well fitted activation curve with a large enough effect in the signal ratio, with a control signal flat, not every such curve was filed as active; the % refers to the signal ratio; also: % of control where 0% means no effect)
Conditions: ME-180 (cervical carcinoma) HRE-bla reporter, beta-lactamase ratio, CoCl2, 17 h; stronger effect = higher value
In short: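 Positive modulation of EC50 CoCl2-induced hypoxia response element signaling is measured in ME-180 cells with a beta-lactamase reporter. Compounds are titrated, incubation runs 17 hours, and %Activity derives from the blue/green ratio.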

SMILES	activation
CC(=O)OCC1=C(C(=O)O)N2C(=O)[C@@H](NC(=O)Cc3cccs3)[C@H]2SC1	-3.15%
COCCCC/C(=N\OCCN)c1ccc(C(F)(F)F)cc1	24.7%
O=C(O)CP(=O)(O)O	5.52% and -2.23%

System: not listed separately
Assay: qHTS Assay for Identification of Small Molecule Agonists for Thrombopoietin (TPO) Signaling Pathway (AID 917); also: % is scaled to controls: 0 for no effect and ±100 for the full control effect
Conditions: TPO signaling pathway reporter cells, agonist qHTS, stimulated with TPO at its EC50; series mostly up to 38.5 µM; activity, positive = activation: at the top concentration
In short: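 Stimulation at the TPO EC50 (26 pM final) was used to detect activators. Ba/F3 mouse cells bearing human TPO receptor and a luciferase reporter under the Glycoprotein IIb promoter were exposed to compounds for 24 hrs at 37 C.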

SMILES	activity, positive = activation [%]
C(=C\c1ccccc1)/CN1CCN(C(c2ccccc2)c2ccccc2)CC1	-15.7
CSc1ccc(C(=O)c2[nH]c(=O)[nH]c2C)cc1	1.32
CCc1c(C)[nH]c2c1C(=O)C(CN1CCOCC1)CC2 (stereo unspecified)	-14.2
C[C@]12CCC(=O)C=C1CC[C@@H]1[C@@H]2CC[C@@]2(C)[C@H]1CC[C@]2(O)C(=O)CO	-21
O=C1CC2(CCCC2)CC(=O)N1CCCCN1CCN(c2ncccn2)CC1	-4.91
CCNC(=O)N1CCN(CCCC(c2ccc(F)cc2)c2ccc(F)cc2)CC1	-24.1
C[N+](C)(C)CCCCCCCCCC[N+](C)(C)C	-2.73
O=C(O)CP(=O)(O)O	-12
NCCCNCCSP(=O)(O)O	-6.02
CN(C)CCN(Cc1cccs1)c1ccccn1	14.4
O=C(O)CN(CCN(CC(=O)O)CC(=O)O)CCN(CC(=O)O)CC(=O)O	-9.21
C[N+](C)(C)CCOC(=O)CCC(=O)OCC[N+](C)(C)C	7.67

System: not listed separately
Assay: qHTS Assay for Identification of Small Molecule Antagonists for Thrombopoietin (TPO) Signaling Pathway (AID 918); also: potency is read from the fitted curve at half-maximal effect; nearly all actives have a fitted effect of over 60% in size
Conditions: TPO-dependent cell signaling reporter, antagonist mode
Description: NIH Molecular Libraries Screening Centers Network [MLSCN]
NIH Chemical Genomics Center [NCGC]
The thrombopoietin (TPO) signaling pathway was assayed in murine Ba/F3 cells stably transfected with the human TPO receptor and a luciferase reporter gene controlled by the Glycoprotein IIb promoter (provided by Axxam). BaF3 cells are an IL-3-dependent pro B cell line that upon TPO stimulation, undergo cell division and induce the megakaryocyte marker, Glycoprotein IIb. The assay was screened at the EC50 of TPO (26 pM) to identify inhibitors of the pathway.
NCGC Assay Protocol Summary:
Cells were maintained at 37 C and 5% CO2in RPMI with 10% fetal bovine serum, 0.5 ng/mL murine IL-3, 100U/ml penicillin and 100 ug/ml streptomycin. Prior to plating, cells were incubated overnight in medium without IL-3. Cells were plated at 250 cells/5uL/well into white solid 1536-well plates, 23 nL of compounds were delivered by a pin tool, and 1 uL of TPO (26 pM final concentration in IL-3 deficient medium) was added. Following 24 hrs of incubation at 37 C and 5% CO2, 4 uL of Steadylite detector mix (PerkinElmer) was added, the plates incubated at room temperature for 10 min and luminescence was measured for 10 s and 2X binning by a ViewLux detector (Perkin Elmer).

SMILES	Potency
CNCCCN1c2ccccc2CCc2ccccc21	12.6 µM (active)
COCC(=O)O[C@]1(CCN(C)CCCc2nc3ccccc3[nH]2)CCc2cc(F)ccc2[C@@H]1C(C)C	12.6 µM (active)
COc1cc(C(=O)OCCCN2CCCN(CCCOC(=O)c3cc(OC)c(OC)c(OC)c3)CC2)cc(OC)c1OC	10 µM (active)

System: not listed separately
Assay: Confirmation and Secondary Assay for Modulators of Hemoglobin Beta Chain Splicing at IVS2 705 locus (AID 930);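 also: HeLa cells stably expressing the EGFP-705 splicing reporter; GFP fluorescence per well restored by corrected splicing of the IVS2-705 intron in EGFP; % of control where 0% means no effect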
Conditions: HeLa EGFP-705 splicing reporter, GFP fluorescence, 48 h; series mostly up to 46.1 µM; activation: at the top concentration
In short: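 First, HeLa EGFP-705 cells are seeded at 500/well in Optimem with 2% FCS and left overnight. Next, compound or DMSO is added for 2 days. Finally wells are laser-scanned and total peak GFP intensity scored.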

SMILES	activation
CC(C)(C)NCC(O)c1cc(O)cc(O)c1 (stereo unspecified)	0.485%
CC(=O)OC(C)C[N+](C)(C)C (stereo unspecified)	0.98%
CCCCCN(CCCCC)C(=O)C(CCC(=O)O)NC(=O)c1ccc(Cl)c(Cl)c1 (stereo unspecified)	-0.501% [at 38.3 µM]
CC(C)(Oc1ccc(CCNC(=O)c2ccc(Cl)cc2)cc1)C(=O)O	1.51%
C=CCc1ccccc1OCC(O)CNC(C)C (stereo unspecified)	0.79% [at 38.3 µM]
CN(C)CCN(Cc1cccs1)c1ccccn1	2.45%
CC(N=C(NC#N)Nc1ccncc1)C(C)(C)C (stereo unspecified)	-0.901%

Target: Muscarinic acetylcholine receptor M1 (Rattus norvegicus) (UniProt P08482)
Sequence (P08482 whole entry, looked up): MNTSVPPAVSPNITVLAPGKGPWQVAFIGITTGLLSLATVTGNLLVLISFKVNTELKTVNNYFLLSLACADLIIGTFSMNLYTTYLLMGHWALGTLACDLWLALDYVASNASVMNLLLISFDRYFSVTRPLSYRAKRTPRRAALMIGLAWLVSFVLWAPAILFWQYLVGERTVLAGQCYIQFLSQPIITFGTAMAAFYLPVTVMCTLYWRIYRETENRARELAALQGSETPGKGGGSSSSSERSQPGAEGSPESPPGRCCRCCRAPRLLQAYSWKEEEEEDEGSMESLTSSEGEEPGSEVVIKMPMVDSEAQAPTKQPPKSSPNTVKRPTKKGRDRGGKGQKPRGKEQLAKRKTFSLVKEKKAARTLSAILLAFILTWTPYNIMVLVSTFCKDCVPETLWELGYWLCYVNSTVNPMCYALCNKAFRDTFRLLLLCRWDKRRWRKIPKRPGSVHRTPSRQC
Assay: qHTS Assay for Antagonists of Acetylcholine Muscarinic M1 Receptor: Kinetic Measurement of Intracellular Calcium Response (AID 943); also: nearly all actives have a fitted effect of over 75% in size; also: potency is read from the fitted curve at half-maximal effect;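 as to activity change, negative = inhibition: Fluo-4 calcium signal as peak divided by basal fluorescence over 4 min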
Conditions: M1-expressing cells, kinetic intracellular calcium fluorescence; series mostly up to 35.3 µM; activity change, negative = inhibition: at the top concentration
In short: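 Quantitative HTS in CHO-M1 (rat receptor) cells: 10 min compound exposure ahead of 100 nM carbachol, Fluo-4 fluorescence followed 4 min, value expressed as peak-to-basal ratio.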

SMILES	activity change, negative = inhibition [%]	Potency
O=C(O)CP(=O)(O)O	-6.58	
COc1cc(C(=O)OCCCN2CCCN(CCCOC(=O)c3cc(OC)c(OC)c(OC)c3)CC2)cc(OC)c1OC		0.316 µM (active)
O=C(O)CN(CCN(CC(=O)O)CC(=O)O)CCN(CC(=O)O)CC(=O)O	-21.8	

Target: Muscarinic acetylcholine receptor M1 (Rattus norvegicus) (UniProt P08482)
Assay: qHTS Assay for Antagonists of Acetylcholine Muscarinic M1 Receptor: Measurement of IP-One Response (AID 944); also: nearly all actives have a fitted effect of over 75% in size; also: potency is read from the fitted curve at half-maximal effect
Conditions: CHO-M1 cells, IP-One HTRF, antagonist mode; series mostly up to 46.1 µM; activity change, negative = inhibition: at the top concentration
In short: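 Antagonism was measured as loss of carbachol-driven (EC80) IP1 accumulation in CHO cells carrying rat M1, using a homogeneous IP-One TR-FRET kit read at 620 and 665 nm.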

SMILES	activity change, negative = inhibition [%]	Potency
CCc1c(C)[nH]c2c1C(=O)C(CN1CCOCC1)CC2 (stereo unspecified)	-56.6	
CCNC(=O)N1CCN(CCCC(c2ccc(F)cc2)c2ccc(F)cc2)CC1		17.8 µM (active)
O=C(O)CP(=O)(O)O	-5.44	
COc1cc(C(=O)OCCCN2CCCN(CCCOC(=O)c3cc(OC)c(OC)c(OC)c3)CC2)cc(OC)c1OC		4.47 µM (active)
O=C(O)CN(CCN(CC(=O)O)CC(=O)O)CCN(CC(=O)O)CC(=O)O	0.439	

Target: Pyruvate kinase (Leishmania mexicana) (UniProt Q27686)
Sequence (Q27686 2-499 E452W): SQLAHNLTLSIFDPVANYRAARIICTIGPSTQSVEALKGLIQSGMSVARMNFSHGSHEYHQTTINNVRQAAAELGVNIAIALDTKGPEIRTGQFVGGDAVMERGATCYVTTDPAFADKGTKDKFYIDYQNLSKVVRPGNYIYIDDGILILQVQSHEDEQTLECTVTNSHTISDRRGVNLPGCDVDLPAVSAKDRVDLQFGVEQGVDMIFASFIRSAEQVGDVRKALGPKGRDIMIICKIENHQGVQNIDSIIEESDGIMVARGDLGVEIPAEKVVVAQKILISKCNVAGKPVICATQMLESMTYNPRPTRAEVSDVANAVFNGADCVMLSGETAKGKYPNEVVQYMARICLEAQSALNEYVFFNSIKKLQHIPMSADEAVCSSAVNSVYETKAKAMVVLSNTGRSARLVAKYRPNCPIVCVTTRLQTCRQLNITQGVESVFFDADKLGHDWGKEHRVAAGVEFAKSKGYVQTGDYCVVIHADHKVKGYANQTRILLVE
Assay: qHTS Validation Assay for Inhibitors of Leishmania Mexicana Pyruvate Kinase (AID 945);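 also: 0% = DMSO only neutral control wells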
Conditions: purified L. mexicana pyruvate kinase, enzyme activity, E451W mutant enzyme; series mostly up to 57.5 µM; activity change, negative = inhibition: at the top concentration
In short: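 qHTS eight-point titrations against 0.2 nM LmPYK (E451W) in imidazole buffer pH 7.2 with 0.5 mM PEP, 0.1 mM ADP; 1 h, room temperature. Readout: PKLight luminescence, normalized to neutral DMSO wells.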

SMILES	activity change, negative = inhibition [%]
CNCCCN1c2ccccc2CCc2ccccc21	6.16
CSc1ccc(C(=O)c2[nH]c(=O)[nH]c2C)cc1	-9.84
C[C@]12CCC(=O)C=C1CC[C@@H]1[C@@H]2CC[C@@]2(C)[C@H]1CC[C@]2(O)C(=O)CO	-5.25
O=C1CC2(CCCC2)CC(=O)N1CCCCN1CCN(c2ncccn2)CC1	8.65
O=C(O)CP(=O)(O)O	-4.97
NCCCNCCSP(=O)(O)O	-3.53
CN(C)CCN(Cc1cccs1)c1ccccn1	2.83
C[N+](C)(C)CCOC(=O)CCC(=O)OCC[N+](C)(C)C	-8.69
